High-throughput results as filed in PubChem.
Sampled rows, rich in hits. Any-hit rate of the full collection: about 2.7%.
KDM5B inhibitor: blocks human KDM5B histone demethylase activity. Potency, µM (doses to about 57.7 µM), most hits filed as inhibitors. Q9UGL1. KDM5B demethylase, FDH-coupled NADH fluorescence (FDH is formaldehyde dehydrogenase). AID 1347165. actives 2.6% (n = 220,000); active = well fitted inhibition curve with a large enough effect; inconclusive = small, poorly fitted or top-dose-only effect; inactive = no such curve, though single readings can be large or run the other way; note: potency is the fitted concentration of half-maximal effect; 0% is about no effect; nearly all actives have a fitted effect of over 70% in size
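qHTS format, multiple compound concentrations. Buffer 50 mM HEPES pH 7.5/0.01% Tween-20; 200 nM KDM5BΔAP final; 10 min compound preincubation; substrate-mix levels 12.5 µM peptide, 25 µM α-KG, 0.25 mM NAD⁺; 30 min RT; ΔRFU.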
IP6K1 inhibitor: IP6K1 kinase inhibition. activity change, % (series mostly up to about 58 µM). Q92551. IP6K1 kinase, ADP-Glo luminescence, 2 h; active compounds read low. actives 0.81% (n = 140,000); in the data active = activity change below about -25%; note: % is set by controls: 0 for no effect and ±100 for the full control effect
Target sequence (Q92551 whole entry, looked up): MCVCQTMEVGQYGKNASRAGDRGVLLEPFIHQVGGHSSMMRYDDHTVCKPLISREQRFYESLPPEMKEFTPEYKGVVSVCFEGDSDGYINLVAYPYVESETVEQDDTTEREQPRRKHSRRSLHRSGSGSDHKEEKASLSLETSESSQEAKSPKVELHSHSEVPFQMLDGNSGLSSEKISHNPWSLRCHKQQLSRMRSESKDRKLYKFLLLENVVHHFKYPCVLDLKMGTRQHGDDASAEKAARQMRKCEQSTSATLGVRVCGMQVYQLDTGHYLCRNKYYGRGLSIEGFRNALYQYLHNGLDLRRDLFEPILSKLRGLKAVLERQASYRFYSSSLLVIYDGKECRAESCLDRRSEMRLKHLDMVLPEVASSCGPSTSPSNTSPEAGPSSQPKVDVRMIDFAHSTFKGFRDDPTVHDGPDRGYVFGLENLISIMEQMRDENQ
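ADP-Glo luminescence measures ADP made by human IP6K1 during a 2 h RT reaction with ATP/IP6 (mix at 1.3 mM/130 uM); top library doses 57.5 and 19.1 uM final.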
Active calls of the source: *; i = inactive; ? = inconclusive; · = no result shown.

SMILES | KDM5B inhibitor | IP6K1 inhibitor
Cc1cn2nc(-c3nc(C4CCCN(C(=O)c5sccc5C)C4)no3)cc2c(=O)[nH]1 (stereo unspecified) | 25µM* | 10
CCCCn1c(=O)[nH]c(=O)c2c1nc(CN1CCOC(C)C1)n2C (stereo unspecified) | i | ·
COc1ccc(CN2CCNC(=O)C2CC(=O)NC2CCOCC2)c(F)c1 (stereo unspecified) | i | ·
Cc1ccc(CNc2ncncc2-c2nc(-c3ccccc3)no2)cc1 | ? | -7
CCOC(=O)NCc1ccc(OC)cc1 | i | ·
O=C(NC1(c2ccccc2)CCC1)c1ccc(F)cc1Br | i | ·
CN(Cc1cc2n(n1)CCCNC2)Cc1nc(-c2ccccc2)cs1 | i | 5
O=C(NC1CCN(Cc2nnnn2-c2ccccc2)CC1)C1CC1 | i | ·
CCCCCC(=O)N1CC(=O)N(C2Cc3ccccc3C2)CC(O)C1 (stereo unspecified) | · | 3
CN1Cc2cccn2CC1CNC(=O)c1ccccc1F (stereo unspecified) | ? | -6
Cc1noc(-c2cccs2)c1C(=O)NCCCCc1ccccc1 | 32µM* | -10
COc1ccc(OC)c(NC(=O)Cn2c(-c3ccc(F)cc3)nc(C)c(CCO)c2=O)c1 | 20µM* | -5
COc1ccccc1-c1ccc(C(=O)N2C[C@@H](N(C)C)[C@H](C(C)C)C2)cc1 | 28µM* | -17
CN(C)C[C@@H]1CN(c2ccccn2)C[C@H]1NC(=O)c1cccn1C | 22µM* | -4
CC(C)(C)CC(=O)N1CCN2C(=O)c3cc(-c4ccccc4)ccc3NC(=O)[C@H]2C1 | 32µM* | 2
N#Cc1cccnc1-c1ccc(C(=O)N2CCC(NC(=O)c3ccccc3F)CC2)cc1 | · | -4
O=C(NCCc1nc(-c2cccnc2)n[nH]1)C1NCCc2[nH]cnc21 (stereo unspecified) | 7.9µM* | 6
CCOc1ccc(NC(=O)c2n[nH]c(=O)c3ccccc23)cc1OCC | i | ·
Cc1ccc(NC(=O)N2CCc3c(c4cc(F)ccc4n3C)C2)cc1 | 14µM* | -3
COc1cc(Cl)c(NC(=O)c2ccc3c(=O)n4c(nc3c2)CCCCCC4)cc1OC | i | ·
Cc1cc(C)c(C#N)c(N2CCC3(CCC(=O)N(CC(C)O)C3)CC2)n1 (stereo unspecified) | 28µM* | 21
O=C(NCC(F)(F)F)c1cc(C2CC2)nc2onc(C3CCNC3)c12 (stereo unspecified) | 89µM* | 1
NCCC(=O)Nc1cc(F)ccc1F | i | ·
CN(C)c1nc2c(c(=O)[nH]1)CCN(Cc1ccc(F)cc1F)CC2 | i | 14
CC(C)Cn1c(-c2ccc(F)cc2)cnc1SC(C)C(=O)NC(N)=O (stereo unspecified) | i | ·
SMILES | KDM5B inhibitor | IP6K1 inhibitor
O=S1(=O)NCC2(CCN(Cc3ccc(Cl)s3)CC2)Oc2ncccc21 | ? | 2
COc1ccc(-c2ccnc(N[C@H]3CO[C@H]4[C@@H]3OC[C@@H]4NC(=O)CC3(CC(=O)O)CCCC3)n2)cc1 | 28µM* | -15
COc1ccc(NC(=O)c2cc3c(N4CCSCC4)nc(C)cn3n2)c(OC)c1 | ? | 2
O=C(O)CCc1cc2n(n1)CCCN(C(=O)c1cc3c([nH]c1=O)CCC3)C2 | 28µM* | -6
O=C(NC1CCCC1)N1CC(Oc2ccccc2-c2nc(-c3ccccc3)no2)C1 | 28µM* | -3
COc1ccccc1-c1nc(C(=O)NCCc2ccc(Cl)cc2)n2ccccc12 | 79µM* | -13
Cc1noc([C@@H](C)NC(=O)Nc2ccc(Cl)cc2)c1C(=O)O | 40µM* | -25
CN(C)c1nc(N(C)C)nc(-n2cnc(SCc3ccccc3)n2)n1 | i | ·
CNC(=O)c1cc(-c2ccc([S+](C)(=O)[O-])cc2)cc2c1OCCN2Cc1cccnc1 | 35µM* | -7
COC(=O)[C@@H](CCSC)NC(=O)Nc1ccc(OC)c(Cl)c1 | i | ·
c1ccc(-c2ccnc(NCC(c3ccncc3)N3CCOCC3)n2)nc1 (stereo unspecified) | i | 27
O=C(CSc1nnnn1C1CC1)NC(c1ccc(F)cc1)c1cccs1 (stereo unspecified) | i | ·
COc1ccc(CC(=O)NC2CCN(c3nccc(Nc4ccccc4F)n3)CC2)cc1 | · | -1
COc1ccc(OCC2(C)COc3ccc(C(=O)N4CCN(C)C(=O)C4)cc3N2)cc1 (stereo unspecified) | i | -8
COCCNC(=O)c1ccc2nccn2c1 | 35µM* | -2
COc1cc(NC(=O)Cn2c(-c3ccccc3)nc(C)c(CCO)c2=O)cc(OC)c1 | i | -6
CC1CCN(C(=O)CCNC(=O)c2ccccc2Cl)CC1 | i | ·
CCCc1noc(-c2ccn3c(CNC(=O)c4ccc(C)cc4C)nnc3c2)n1 | i | 19
COC[C@@H]1CN(Cc2cn(C)nc2C)C[C@H]1c1ccncc1 | i | 8
COc1ccc(N2CC(c3noc(-c4ccc5c(c4)OCO5)n3)CC2=O)cc1 (stereo unspecified) | 32µM* | -3
O=C(NCC(c1cccs1)N1CCCC1)c1cc(=O)c2ccc(Br)cc2o1 (stereo unspecified) | i | ·
COc1cccc(-c2cc(C(=O)NCc3cccs3)c3cnn(C)c3n2)c1 | · | 7
O=C(CN1CC2CC(C1)[C@H]1CCCC(=O)N1C2)N1CCC(Cc2ccccc2)CC1 (stereo partly specified) | i | -1
COCCCn1c(C)cc(C(=O)N2CCCC(c3[nH]ccc3C(N)=O)C2)c1C (stereo unspecified) | 18µM* | 14
Cn1ccc2c(C(=O)NCc3cccnc3)nc(-c3ccc(F)cc3)cc21 | i | -2
SMILES | KDM5B inhibitor | IP6K1 inhibitor
O=C(Cc1ccc(Cl)cc1)N1CCN(c2ccccc2O)CC1 | i | ·
CN1CCN(S(=O)(=O)c2cc(Br)cc(C(=O)O)c2)CC1 | i | 15
Cc1ccsc1C(=O)N(CC#N)C1CC1 | i | ·
Cc1ccc(CN2CCN(c3cc(NCCO)ncn3)CC2CCO)cc1 (stereo unspecified) | i | 3
O=S(=O)(N[C@H]1CO[C@H]2[C@@H]1OC[C@@H]2Nc1nccc(-c2ccc3c(c2)OCO3)n1)c1ccc2ccccc2c1 | 28µM* | 2
CCCNCc1ccccc1C(F)(F)F | i | ·
O=C(CCC[C@@H]1[C@H]2CCCN3CCC[C@@H](CN1Cc1ccccc1)[C@@H]23)NCCCn1cccn1 | 22µM* | -1
COc1ccc(N2C(=O)C3(CCCCC3)C2C(=O)NCCN2CCc3ccccc3C2)cc1 (stereo unspecified) | 25µM* | -13
CCCc1cc(=O)[nH]c(SCc2nc(-c3ccc(F)cc3)no2)n1 | i | ·
CNC(=O)c1cc(C2CC2)nc2onc(C3CCN(C(=O)Nc4ccc(C)c(F)c4)C3)c12 (stereo unspecified) | · | -4
Cc1ccccc1C(=O)N1CCCC2(C1)Nc1cccnc1NC2=NC1CCCC1 (stereo unspecified) | 16µM* | 10
Cc1[nH]n(-c2ccccc2)c(=O)c1N=Nc1ccc(C(=O)O)cc1 | i | ·
COc1ccc(NC(=O)c2nc3sccn3c2-c2ccc(F)cc2)cc1 | · | 17
COC(=O)[C@@H]1Cc2nc[nH]c2CN1Cc1ccc(OC)c2ccccc12 | 32µM* | 18
COc1ccc(-c2cccc(C(=O)NCc3ccc(F)cc3)c2)nn1 | · | 4
